The results in this text go back to PubChem BioAssay (NCATS).

Inconclusive results are not listed. Values without a mark were called inactive. Calls of active or inactive are those of the source. Calls follow the shape of the dose curve; as a rule, active = well fitted cell-killing curve with a large enough effect; inconclusive = small, poorly fitted or top-dose-only effect, or effect the other way; inactive = no such curve, though single readings can be large or run the other way.
Potency is read from the fitted curve at half-maximal effect.

The nature of the assay: Viability qHTS for spleen associated tyrosine kinase inhibitor (SYKi) drug resistant MV4-11 cells (AID 1963824). Also: nearly all actives have a fitted effect of over 35% in size. Particulars: SYKi-resistant MV4-11 viability, CellTiter-Glo, 72 h; series mostly up to 45 µM. A digest of the protocol: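 SYK-inhibitor-resistant MV4-11 AML cells were seeded at 500 per well onto compound and cultured 72 hours (37 °C, 5% CO2). CellTiter-Glo was then added, and after 10 min at room temperature, luminescence gave viability.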
Background: Quantitative high-throughput screening tests each substance at several concentrations.
With `CC1CCCC(SCC(O)C(=O)O)CC(=O)c2c(O)cc(O)cc2CC(=O)O1` (stereo not given), the Potency was 2.24 µM (active). Consider `CC(C)(C)n1nc(Cc2cccc3ccccc23)c2c(N)ncnc21`, for which the Potency is 13 µM (active). Take `CC(=O)OC1C(OC(=O)c2ccccc2)C2C(C)(C)CCC(OC(C)=O)C2(C)C23CCC(C)(C2)C(=O)CC13` (stereo not given): the Potency is 10 µM (active). As for `C=C(C(=O)O)[C@@H]1CC=C2CCC[C@H](C)[C@@]2(C)C1`, the Potency result is “inactive”. Regarding `CC(=O)C1=C(C)N(c2cccc(C(F)(F)F)c2)C(=O)N[C@H]1c1ccc(C#N)nc1`, the viability, % of control is 87% [at 9.25 µM]. For `C/C=C(\C)C(=O)OCC1OC(OCC2OC(OC3(CO)OC(CO)C(O)C3O)C(O)C(O)C2O)C(O)C(O)C1O` (stereo not given), the Potency entry is “inactive”. `COc1ccc(C2(CNC(=O)[C@](C)(Cc3c[nH]c4ccccc34)NC(=O)Nc3ccc([N+](=O)[O-])cc3)CCCCC2)nc1`: the Potency is 20.6 µM (active). In the case of `Cc1cnc(NC(=O)Nc2cc(Br)c(C)cc2OCC2CNCCO2)cn1` (stereo not given), the Potency is 0.82 µM (active). On the same count and under the same terms, with `CCCCNc1ccc(-c2ccc(CN3CCOCC3)cn2)c(NC2CCC(O)CC2)c1` (stereo not given) the figure was 0.0502 µM (active); with `COc1cc(CNC(=O)CCCC/C=C/C(C)C)ccc1O`, 18.4 µM (active); with `CCCOC(c1cc2nccc(C(=O)O)c2[nH]1)c1ccccc1Cl` (stereo not given), “inactive”. As for `COc1ccc2c(c1O[C@H]1CCNC1)CCC2`, the Potency entry is “inactive”. Still for that read-out and setting: with `Nc1nc(OC(c2ccc(-c3cccc(F)c3)cc2)C(F)(F)F)cc(-c2ccc(C[C@H](N)C(=O)O)cc2)n1` (stereo not given in full) the figure was 18.6 µM (active); with `COc1ccc(C[C@H]2COC(=O)[C@@H]2Cc2ccc(O[C@@H]3O[C@H](CO)[C@@H](O)[C@H](O)[C@H]3O)c(OC)c2)cc1OC`, 1.42 µM (active). Still for that read-out and setting: with `COC(=O)CC(O)C1OC(c2ccccc2)C(O)C1O` (stereo not given) the entry was “inactive”; with `COc1cc2c(cc1O)C1(OC)Cc3ccc4c(c3C1N(C)CC2)OCO4` (stereo not given), 5.08 µM (active); with `CCOC(=O)CCNc1cc(N2CCc3ccccc3CC2)nc(-c2cccnc2)n1`, 14.6 µM (active). Turning to `OC[C@H]1O[C@@H](O[C@H]2[C@H](OCc3ccccc3)O[C@H](CO[C@@H]3OC[C@@H](O)[C@H](O)[C@H]3O)[C@@H](O)[C@@H]2O)[C@H](O)[C@@H](O)[C@@H]1O`, the Potency entry is “inactive”. On to `CS(=O)(=O)c1ccc(-c2cn3ccccc3n2)cc1`, for which the Potency result is “inactive”. As to `CC(C)n1cnc2c(NCc3cccc(C(F)(F)F)c3)ncnc21`, the Potency is 20.6 µM (active). Same read-out and setting: with `CCCCC/C=C\C/C=C\CCCCCCCC(=O)NC(C)c1ccccc1` (stereo not given) the figure was 7.5 µM (active); with `Cc1ncsc1-c1ccc([C@H](C)NC(=O)[C@@H]2C[C@@H](O)CN2C(=O)[C@@H](NC(=O)COCCCOCCNC(=O)C[C@@H]2N=C(c3ccc(Cl)cc3)c3c(sc(C)c3C)-n3c(C)nnc32)C(C)(C)C)cc1`, 0.0023 µM (active).

As for `CC(C)(C)n1nc(Cc2cccc([N+](=O)[O-])c2)c2c(N)ncnc21`, the Potency is 5.17 µM (active). Consider `OC(CC1c2ccccc2-c2cncn21)C1CCCCC1` (stereo not given), for which the Potency is 20.6 µM (active).

Take `NCCCNc1ccc(Nc2nccc(Nc3cc(C4CC4)[nH]n3)n2)cc1`: the Potency is 0.164 µM (active). `CNCCC(c1cccs1)c1ccc(O)c2ccccc12` (stereo not given): the Potency was 14.6 µM (active). For the molecule `CCC/C=C/C=C/C1CC(O)C2(O)C(=O)OCC12` (stereo not given), the Potency result was “inactive”.

In the case of `CO[C@H]1/C=C\O[C@@]2(C)Oc3c(C)c(O)c4c(O)c(c5c(nc6cc(C)ccn65)c4c3C2=O)NC(=O)/C(C)=C\C=C/[C@H](C)[C@H](O)[C@@H](C)[C@@H](O)[C@@H](C)[C@H](OC(C)=O)[C@@H]1C`, the Potency is 16.4 µM (active). Consider `Cc1cn2c(n1)Cc1ccc(Cl)cc1C(c1ccc(N)cc1)=N2`, for which the Potency was 18.4 µM (active). `C=CC(C)(C)c1[nH]c2cc3c(cc2c1CC1NC(=O)C2CCCN2C1=O)C=CC(C)(C)O3` (stereo not given): the Potency result is “inactive”. Regarding `Cc1cc(Nc2ncnc3ccc(NC4=NC(C)(C)CO4)cc23)ccc1Oc1ccn2ncnc2c1`, the Potency is 16.4 µM (active). Turning to `COC(=O)[C@H](Cc1ccc([N+](=O)[O-])cc1)NC(=O)c1cccc2ccccc12`, the Potency is 4.11 µM (active). As for `Cc1cccc(-c2[nH]ncc2-c2ccnc3ccccc23)n1`, the Potency was 16.4 µM (active). Consider `C=C1CC2C(C)(CCC(=O)O)C(C(C)(C)O)CCC2(C)C2C(=O)OC(C)(C(=O)OC)C(=O)C12C` (stereo not given), for which the Potency entry was “inactive”. `O=C(Nc1cnccc1Cl)N1CCN(Cc2ccc3c(c2)OC(F)(F)O3)CC1`: the Potency is 5.9 µM (active).

Turning to `Nc1ncnc2c1nc(N)n2[C@@H]1O[C@H](CO)[C@@H](O)[C@H]1O`, the Potency is 0.517 µM (active). For the molecule `CC12CCC(=O)C=C1C(O)CC1C2C(O)CC2(C)C1CC[C@]2(O)C(=O)CO` (stereo not given in full), the viability, % of control was 90% [at 9.25 µM]. As for `CC(C)[C@H]1CCC(CO)=C[C@@H]1/C=C(\CO)C(=O)O`, the Potency result was “inactive”.

Turning to `COC(=O)CC(O)CC(O)/C=C/c1c(C)ccc2c1C(OC(C)=O)CC(C)C2` (stereo not given), the Potency was 1.8 µM (active). Take `CCCSc1nc(N[C@@H]2C[C@H]2c2ccc(F)c(F)c2)c2nnn([C@@H]3C[C@H](OCCO)[C@@H](O)[C@H]3O)c2n1`: the Potency was 23.1 µM (active).
